The results in this text go back to PubChem BioAssay AID493179 (National Center for Advancing Translational Sciences (NCATS), 2011).

Results filed as inconclusive are left out. Activity calls are given as the source filed them. Calls come from the whole dose curve; as a rule, active = well fitted inhibition curve with a large enough effect; inconclusive = small, poorly fitted or top-dose-only effect; inactive = flat fitted curve, though single readings scatter.

A short description of this test: Secondary Assay for General miRNAs Modulators and/or Inhibitors/Activators of miR-21: miR-30 Firefly Luciferase Assay for second round cherrypicks. The settings on record: HeLa miR-30 FLuc reporter, luminescence, 48 h. An excerpt:
MLPCN Grant: 1 R21 NS059478-01 Assay Provider: Qihong Huang, The Wistar Institute NCGC Assay Overview: MicroRNAs (miRNAs) are endogenously encoded small (~20-25 nucleotides), nonprotein-coding RNAs that are involved in post-transcriptional repression of target messenger RNAs (mRNAs) (Le and Hannon, 2004). Estimated to be involved in the regulation of 30% of all protein-coding mRNAs (Filipowicz et al., 2008), miRNAs play a significant role in many biological processes including cellular differentiation and tissue development (Ghildiyal and Zamore, 2009). […] Compounds active in the miR-21 FLuc assay were clustered using Leadscope and active chemical series were prioritized based on chemical properties, potential for medicinal chemistry optimization, and SAR. Within each chemical series, representative compounds were re-acquired to test for activity in a secondary assay based on the quality of their CRC, efficacy, and potency. […]
NCGC Assay Protocol Summary: Reagents: HeLa cells stably expressing firefly luciferase (FLuc) under the control of a CMV promoter (upstream) and a miR-30 binding sequence directly downstream of the gene. […] After a 15 minute incubation to allow for cell lysis, luciferase activity was measured using a ViewLux CCD imager (PerkinElmer), with an average exposure time of 2-12 seconds. […]

With `O=c1c2ccccc2nc(Cc2ccccc2)n1-c1ccccc1`, the Potency is 20 µM (active).
